# Data from PubChem BioAssay AID902 (National Center for Advancing Translational Sciences (NCATS), 2007).
# In all, about 130,000 compounds went through this assay and about 1,900 (1.5%) were called active. Where a call stands in place of a potency, no number is given. Not shown: some 5% with an inconclusive outcome. This is one part of a sample in which actives are shown more often than they occur. Calls follow the shape of the dose curve; as a rule, active = well fitted cell-killing curve with a large enough effect; inconclusive = small, poorly fitted or top-dose-only effect; inactive = no such curve, though single readings can be large or run the other way.
# Test: qHTS Screen for Compounds that Selectively Target Cancer Cells with p53 Mutations: Cytotoxicity of p53ts Cells at the Nonpermissive Temperature; also: nearly all actives have a fitted effect of over 55% in size
# Settings: H1299-p53A138V viability at 39C, ATP luminescence, 24 h; series mostly up to 46.1 µM
# Potency is read from the fitted curve at half-maximal effect.
row,SMILES,Potency
1,COc1ccc(CNC(=O)c2ccc3c(O)c(S(=O)(=O)c4ccccc4)c(=O)[nH]c3c2)cc1,inactive
2,O=C(O)Cc1ccc(NC(=O)c2cccs2)cc1,inactive
3,O=C(CN1CCCCCC1)N1c2ccccc2Sc2ccc(C(F)(F)F)cc21,inactive
4,CCC1(C)CC(=O)c2c(ccc3oc(C(=O)Nc4ccc(C(C)=O)cc4)c(C)c23)O1 (stereo unspecified),inactive
5,Cc1nc2ccccc2n1C(=O)N1CCOCC1,inactive
6,CCN(CC)C(=O)CSc1ncnc2c1cnn2-c1ccccc1,inactive
7,O=C(CCS(=O)(=O)c1ccccc1)N(Cc1cccnc1)c1nc2c(F)cccc2s1,31.6 µM (active)
8,C=CCN(CC=C)C(=O)CN1C(=O)c2ccccc2C1=O,inactive
9,CCOC(=O)c1c(S(=O)(=O)N2CCCC(C(=O)NCc3cccc(C)c3)C2)c(C)n(C)c1C (stereo unspecified),inactive
10,c1c2c(cc3sc(N4CCCCC4)nc13)OCCO2,2 µM (active)
11,O=C(Cn1c(=O)nc(-c2ccccc2)c2cc(Cl)ccc21)NCc1ccc(Cl)cc1,10 µM (active)
12,Cc1cccc(C2CC(=O)Oc3c2c(=O)n(C)c2ccccc32)c1 (stereo unspecified),inactive
13,CCOC(=O)c1c(S(=O)(=O)N2CCC(C(=O)NCc3ccccc3OC)CC2)c(C)n(C)c1C,inactive
14,CN(C)CCCn1c(-c2ccc(Cl)cc2)csc1=Nc1ccccc1,inactive
15,Cc1cccc(N2CCN(C(=O)c3oc(=O)c4ccccc4c3-c3ccccc3)CC2)c1C,inactive
16,CCC1CCCCN1C(=O)Cn1c(=O)n(CCCCCC(=O)NCc2ccccc2)c(=O)c2sccc21 (stereo unspecified),inactive
17,CC(C)(C)NC(=O)CSc1nc(-c2ccc(F)cc2)cc(C(F)(F)F)n1,inactive
18,COc1ccc(OCCn2cc(C(=O)C3CCCCC3)c3ccccc32)cc1,inactive
19,Cc1ccccc1NC(=O)CNc1ccccc1N1CCCCC1,inactive
20,CNC(=O)CN1C(=O)c2cccnc2Sc2ccccc21,inactive
21,CCOC(=O)c1cccc(NC(=O)C(Cc2ccccc2)NS(=O)(=O)c2cccc3nsnc23)c1 (stereo unspecified),inactive
22,CCCc1[nH]nc2c1C(c1ccc(OC)c(Cn3nc(C)c(Br)c3C)c1)C(C#N)=C(N)O2 (stereo unspecified),7.94 µM (active)
23,CCCC(=O)N1c2ccc(-c3csc(N)n3)cc2CC1C (stereo unspecified),12.6 µM (active)
24,COc1ccccc1-n1nnnc1S(=O)(=O)Cc1ccc(Cl)cc1,6.31 µM (active)
25,COc1ccc(CCNC(=O)c2cc3cccc4c3n2CC(C)S4)c(OC)c1OC (stereo unspecified),inactive
26,CCCN(CCC)CCNC(=O)Cn1cnc2sc(C)c(S(=O)(=O)N3CCC(C)CC3)c2c1=O,inactive
